Test results from the supplement of paper PMC10849652.
About 7,900 targets were measured; listed, in parts, are those with a hit and a random draw of the rest. About 0.6% of all pairs of compound and target were hits. Values without a mark were called inactive.

How the values were obtained:
Test in all cases: log2 fold change, soluble protein after heating vs DMSO (PISA); higher = thermal stabilisation; K562 cells, 10 uM, 30 min; active = over 0.2 and 3.5 SD of the protein, either way, in both replicates (recomputed)
[1] = compound: CC[C@@H]1C(=O)N(C)c2cnc(Nc3ccc(C(=O)NC4CCN(C)CC4)cc3OC)nc2N1C1CCCC1
Summary of the method: (§1)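 Thermal stability values are relative to control samples and come from duplicates. They are expressed as log2 fold changes. For measurement, K562 cells (2×10^6 cells/mL) received 10 μM compound for 30 min, and aliquots were heated for 3 min over 48°C-58°C, pooled, and extracted at 4°C in PBS with 0.5% NP-40. Soluble protein, the supernatant after 21,000xg for 90 min, was quantified by TMTpro 16plex LC-MS/MS with equalised channel sums.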

volasertib = compound: CC[C@@H]1C(=O)N(C)c2cnc(Nc3ccc(C(=O)N[C@H]4CC[C@H](N5CCN(CC6CC6)CC5)CC4)cc3OC)nc2N1C(C)C [volasertib]
Summary of the method: as §1

[2] = compound: CC[C@H](C)N1C=C(C2=C(C=C(C=C21)C3=CN=C(C=C3)N4CCNCC4)C(=O)NCC5=C(C=C(NC5=O)C)C)C
Summary of the method: as §1

epoxomicin = compound: CC[C@H](C)[C@@H](C(=O)N[C@@H]([C@@H](C)O)C(=O)N[C@@H](CC(C)C)C(=O)[C@]1(CO1)C)NC(=O)[C@H]([C@@H](C)CC)N(C)C(=O)C [epoxomicin]
Summary of the method: as §1

[3] = compound: CCn1c(C(=O)N(C2CC2)C2CC2)cc2c3c(ncn3C)c(Nc3cc(C)n(C)n3)nc21
Summary of the method: as §1

[4] = compound: CCn1cc(-c2ccnc3[nH]c(-c4cccc(CN(C)C)c4)cc23)c(-c2ccc(NC(=O)N(C)C)cc2)n1
Summary of the method: as §1

[5] = compound: CN(C)CC(=O)Nc1ccc2[nH]c(=O)c3ccccc3c2c1
Summary of the method: as §1

rosiglitazone = compound: CN(CCOC1=CC=C(C=C1)C[C@H]2C(=O)NC(=O)S2)C3=CC=CC=N3 (racemic) [rosiglitazone]
Summary of the method: as §1

[6] = compound: CN1C2=C(C3=C1C(=O)N(N=C3)CC4=CC(=CC=C4)N)SC(=C2)S(=O)C
Summary of the method: as §1

[7] = compound: CN1CCC(CNc2ccc3ncc(-c4cccc(OC(F)(F)F)c4)n3n2)CC1
Summary of the method: as §1

saracatinib = compound: CN1CCN(CCOc2cc(OC3CCOCC3)c3c(Nc4c(Cl)ccc5c4OCO5)ncnc3c2)CC1 [saracatinib]
Summary of the method: as §1

sotrastaurin = compound: CN1CCN(c2nc(C3=C(c4c[nH]c5ccccc45)C(=O)NC3=O)c3ccccc3n2)CC1 [sotrastaurin]
Summary of the method: as §1

alvocidib = compound: CN1CC[C@H](c2c(O)cc(O)c3c(=O)cc(-c4ccccc4Cl)oc23)[C@H](O)C1 [alvocidib]
Summary of the method: as §1

Tubastatin A = compound: CN1CCc2c(c3ccccc3n2Cc2ccc(C(=O)NO)cc2)C1 [Tubastatin A]
Summary of the method: as §1

[8] = compound: CNC(=O)C1=CC=CC=C1NC2=NC(=NC=C2Cl)NC3=C(C=C(C=C3)N4CCOCC4)OC
Summary of the method: as §1

defactinib = compound: CNC(=O)c1ccc(Nc2ncc(C(F)(F)F)c(NCc3nccnc3N(C)S(C)(=O)=O)n2)cc1 [defactinib]
Summary of the method: as §1

rucaparib = compound: CNCc1ccc(-c2[nH]c3cc(F)cc4c3c2CCNC4=O)cc1 [rucaparib]
Summary of the method: as §1

[9] = compound: CNc1nc(-c2ccc3c(N)n[nH]c3c2)cc(N2C[C@@H](C(=O)NC3CCCCC3)CC[C@H]2C)n1
Summary of the method: as §1

encorafenib = compound: COC(=O)N[C@@H](C)CNc1nccc(-c2cn(C(C)C)nc2-c2cc(Cl)cc(NS(C)(=O)=O)c2F)n1 [encorafenib]
Summary of the method: as §1

[10] = compound: COC(=O)[C@H](CCSC)NC(=O)C1=C(C=C(C=C1)NC[C@H](CS)N)C2=CC=CC=C2
Summary of the method: as §1

UniProt Q9Y587, sequence (Q9Y587 whole entry, looked up): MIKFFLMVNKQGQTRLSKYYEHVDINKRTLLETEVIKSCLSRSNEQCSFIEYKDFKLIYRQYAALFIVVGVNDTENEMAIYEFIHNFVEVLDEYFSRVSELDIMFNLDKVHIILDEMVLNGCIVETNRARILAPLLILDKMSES
UniProt Q5T9A4, sequence (Q5T9A4 whole entry, looked up): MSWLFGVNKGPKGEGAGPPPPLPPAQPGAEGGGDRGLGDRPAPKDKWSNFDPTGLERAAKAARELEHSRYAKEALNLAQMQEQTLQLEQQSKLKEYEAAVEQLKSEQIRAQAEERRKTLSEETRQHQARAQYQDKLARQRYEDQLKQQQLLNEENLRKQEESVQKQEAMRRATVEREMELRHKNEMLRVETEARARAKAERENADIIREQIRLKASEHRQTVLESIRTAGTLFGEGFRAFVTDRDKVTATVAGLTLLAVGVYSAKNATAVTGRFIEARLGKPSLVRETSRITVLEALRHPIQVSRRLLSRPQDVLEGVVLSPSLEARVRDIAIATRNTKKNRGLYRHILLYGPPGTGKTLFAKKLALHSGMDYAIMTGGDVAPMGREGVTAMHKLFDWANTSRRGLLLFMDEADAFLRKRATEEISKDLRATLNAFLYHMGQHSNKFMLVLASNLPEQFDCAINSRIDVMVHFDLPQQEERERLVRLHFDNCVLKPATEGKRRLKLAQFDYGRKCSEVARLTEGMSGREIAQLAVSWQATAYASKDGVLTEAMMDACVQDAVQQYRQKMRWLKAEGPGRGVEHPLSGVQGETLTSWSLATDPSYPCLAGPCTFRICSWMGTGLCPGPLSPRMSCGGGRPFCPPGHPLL
UniProt Q9Y679, sequence (Q9Y679 whole entry, looked up): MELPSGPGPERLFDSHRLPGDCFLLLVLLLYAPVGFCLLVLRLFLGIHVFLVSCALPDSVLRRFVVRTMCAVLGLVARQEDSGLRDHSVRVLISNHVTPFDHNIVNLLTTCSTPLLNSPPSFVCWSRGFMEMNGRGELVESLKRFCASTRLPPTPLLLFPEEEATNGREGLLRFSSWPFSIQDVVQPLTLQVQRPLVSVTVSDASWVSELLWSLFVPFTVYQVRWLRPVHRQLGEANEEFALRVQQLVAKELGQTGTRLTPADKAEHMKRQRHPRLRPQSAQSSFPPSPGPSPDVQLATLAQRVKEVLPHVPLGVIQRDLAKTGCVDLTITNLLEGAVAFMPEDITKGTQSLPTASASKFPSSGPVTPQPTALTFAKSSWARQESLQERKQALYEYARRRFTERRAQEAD
UniProt P17707, sequence (P17707 whole entry, looked up): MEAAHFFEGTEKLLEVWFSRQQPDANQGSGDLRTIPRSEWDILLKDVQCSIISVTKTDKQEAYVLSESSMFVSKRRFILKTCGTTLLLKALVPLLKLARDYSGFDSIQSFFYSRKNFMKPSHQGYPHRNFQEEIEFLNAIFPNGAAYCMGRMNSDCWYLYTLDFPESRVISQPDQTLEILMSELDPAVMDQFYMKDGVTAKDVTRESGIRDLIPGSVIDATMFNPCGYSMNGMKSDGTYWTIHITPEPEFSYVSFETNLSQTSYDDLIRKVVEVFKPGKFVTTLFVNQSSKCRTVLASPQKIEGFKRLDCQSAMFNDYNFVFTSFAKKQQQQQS
UniProt P54252, sequence (P54252 whole entry, looked up): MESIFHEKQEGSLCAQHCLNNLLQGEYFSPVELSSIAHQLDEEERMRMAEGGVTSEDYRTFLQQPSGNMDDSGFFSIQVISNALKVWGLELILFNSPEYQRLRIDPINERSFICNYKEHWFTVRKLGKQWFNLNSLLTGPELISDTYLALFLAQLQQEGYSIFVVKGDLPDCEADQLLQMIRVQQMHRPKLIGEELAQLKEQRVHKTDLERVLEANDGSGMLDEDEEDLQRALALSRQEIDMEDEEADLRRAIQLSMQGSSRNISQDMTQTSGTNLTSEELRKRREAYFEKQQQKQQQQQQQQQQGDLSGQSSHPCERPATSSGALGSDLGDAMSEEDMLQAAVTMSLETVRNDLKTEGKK
UniProt Q9UKV5, sequence (Q9UKV5 whole entry, looked up): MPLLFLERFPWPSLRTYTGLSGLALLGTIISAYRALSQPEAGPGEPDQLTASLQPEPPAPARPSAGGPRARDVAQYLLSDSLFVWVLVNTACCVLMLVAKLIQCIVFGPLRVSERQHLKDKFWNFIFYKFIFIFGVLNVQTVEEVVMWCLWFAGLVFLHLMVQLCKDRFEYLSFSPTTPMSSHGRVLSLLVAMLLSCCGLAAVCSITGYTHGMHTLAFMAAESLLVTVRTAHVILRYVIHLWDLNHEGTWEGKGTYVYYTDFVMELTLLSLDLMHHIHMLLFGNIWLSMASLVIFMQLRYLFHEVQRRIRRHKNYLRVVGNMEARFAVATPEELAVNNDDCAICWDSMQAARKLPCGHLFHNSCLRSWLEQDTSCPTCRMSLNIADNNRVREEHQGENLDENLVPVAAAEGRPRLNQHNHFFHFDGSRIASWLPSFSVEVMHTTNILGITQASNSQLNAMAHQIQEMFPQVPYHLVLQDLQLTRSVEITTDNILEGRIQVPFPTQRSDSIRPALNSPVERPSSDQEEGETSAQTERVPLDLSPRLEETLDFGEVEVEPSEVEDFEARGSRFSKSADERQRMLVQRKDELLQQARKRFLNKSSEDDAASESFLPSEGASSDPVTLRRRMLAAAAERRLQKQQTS
UniProt Q9NWX5, sequence (Q9NWX5 whole entry, looked up): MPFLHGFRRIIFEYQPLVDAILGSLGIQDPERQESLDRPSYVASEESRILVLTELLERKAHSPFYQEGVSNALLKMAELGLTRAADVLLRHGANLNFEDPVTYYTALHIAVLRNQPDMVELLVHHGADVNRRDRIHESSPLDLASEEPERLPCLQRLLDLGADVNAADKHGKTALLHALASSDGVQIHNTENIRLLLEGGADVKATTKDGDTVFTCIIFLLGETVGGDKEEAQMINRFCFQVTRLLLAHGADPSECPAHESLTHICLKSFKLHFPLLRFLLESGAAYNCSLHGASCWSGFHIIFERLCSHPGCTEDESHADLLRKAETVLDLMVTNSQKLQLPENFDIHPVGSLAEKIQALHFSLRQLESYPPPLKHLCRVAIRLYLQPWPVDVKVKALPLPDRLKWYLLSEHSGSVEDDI
UniProt Q15059, sequence (Q15059 whole entry, looked up): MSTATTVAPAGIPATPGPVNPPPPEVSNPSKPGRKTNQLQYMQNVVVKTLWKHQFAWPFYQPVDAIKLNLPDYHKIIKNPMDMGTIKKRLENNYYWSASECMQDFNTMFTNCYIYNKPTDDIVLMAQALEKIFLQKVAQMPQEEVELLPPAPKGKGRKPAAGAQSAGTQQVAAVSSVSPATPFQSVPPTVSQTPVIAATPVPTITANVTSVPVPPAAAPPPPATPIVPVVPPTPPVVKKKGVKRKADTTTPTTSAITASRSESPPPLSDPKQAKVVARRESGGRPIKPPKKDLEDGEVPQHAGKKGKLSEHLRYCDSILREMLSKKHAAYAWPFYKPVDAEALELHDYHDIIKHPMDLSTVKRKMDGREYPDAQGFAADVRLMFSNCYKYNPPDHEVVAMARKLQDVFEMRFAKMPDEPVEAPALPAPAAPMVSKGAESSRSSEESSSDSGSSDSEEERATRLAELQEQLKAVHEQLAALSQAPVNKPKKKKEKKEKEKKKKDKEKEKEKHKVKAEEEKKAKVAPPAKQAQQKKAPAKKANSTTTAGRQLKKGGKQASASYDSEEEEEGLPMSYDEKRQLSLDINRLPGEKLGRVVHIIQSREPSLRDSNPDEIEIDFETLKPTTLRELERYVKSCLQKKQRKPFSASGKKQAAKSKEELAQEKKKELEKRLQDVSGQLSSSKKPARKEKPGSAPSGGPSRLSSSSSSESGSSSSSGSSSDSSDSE
UniProt Q8NFV4, sequence (Q8NFV4 whole entry, looked up): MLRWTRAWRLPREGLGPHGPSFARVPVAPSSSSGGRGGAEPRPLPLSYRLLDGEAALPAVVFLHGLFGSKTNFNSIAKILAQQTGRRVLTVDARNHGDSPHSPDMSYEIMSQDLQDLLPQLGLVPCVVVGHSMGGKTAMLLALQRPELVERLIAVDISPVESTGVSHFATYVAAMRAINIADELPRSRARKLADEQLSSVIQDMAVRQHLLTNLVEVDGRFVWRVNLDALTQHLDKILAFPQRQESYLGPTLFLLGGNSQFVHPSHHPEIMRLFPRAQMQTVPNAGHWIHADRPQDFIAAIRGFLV
UniProt Q9NXW9, sequence (Q9NXW9 whole entry, looked up): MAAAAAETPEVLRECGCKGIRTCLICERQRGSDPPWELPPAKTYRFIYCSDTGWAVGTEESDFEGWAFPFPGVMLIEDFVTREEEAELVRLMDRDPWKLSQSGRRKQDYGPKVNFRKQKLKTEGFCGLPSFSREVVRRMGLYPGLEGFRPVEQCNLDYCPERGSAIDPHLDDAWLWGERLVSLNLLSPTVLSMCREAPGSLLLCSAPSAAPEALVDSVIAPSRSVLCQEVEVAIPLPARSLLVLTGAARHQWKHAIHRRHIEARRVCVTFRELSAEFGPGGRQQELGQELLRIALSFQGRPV
UniProt Q6QNY0, sequence (Q6QNY0 whole entry, looked up): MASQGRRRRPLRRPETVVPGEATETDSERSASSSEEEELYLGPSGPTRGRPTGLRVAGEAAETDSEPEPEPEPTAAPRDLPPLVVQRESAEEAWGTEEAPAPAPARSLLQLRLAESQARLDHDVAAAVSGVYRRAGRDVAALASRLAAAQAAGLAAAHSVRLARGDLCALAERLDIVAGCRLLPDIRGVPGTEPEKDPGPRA
UniProt P02749, sequence (P02749 whole entry, looked up): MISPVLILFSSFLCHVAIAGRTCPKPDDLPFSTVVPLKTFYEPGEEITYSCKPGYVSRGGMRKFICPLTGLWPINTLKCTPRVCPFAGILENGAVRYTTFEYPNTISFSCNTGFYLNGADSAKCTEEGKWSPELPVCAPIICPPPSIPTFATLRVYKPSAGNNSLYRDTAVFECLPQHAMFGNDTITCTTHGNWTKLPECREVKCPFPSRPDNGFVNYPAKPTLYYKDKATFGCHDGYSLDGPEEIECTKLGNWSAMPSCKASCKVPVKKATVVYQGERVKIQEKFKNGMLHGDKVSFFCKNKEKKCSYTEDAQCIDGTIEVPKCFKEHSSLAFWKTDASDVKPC

Target | log2 fold change [1] | log2 fold change (volasertib) | log2 fold change [2] | log2 fold change (epoxomicin) | log2 fold change [3] | log2 fold change [4] | log2 fold change [5] | log2 fold change (rosiglitazone) | log2 fold change [6] | log2 fold change [7] | log2 fold change (saracatinib) | log2 fold change (sotrastaurin) | log2 fold change (alvocidib) | log2 fold change (Tubastatin A) | log2 fold change [8] | log2 fold change (defactinib) | log2 fold change (rucaparib) | log2 fold change [9] | log2 fold change (encorafenib) | log2 fold change [10]
AP2A1 (UniProt O95782) | 0.076 | -0.085 | 0.015 | -0.011 | 0.022 | -0.002 | -0.041 | -0.011 | 0.005 | 0 | 0.049 | 0.001 | 0.027 | 0.001 | 0.004 | 0.012 | 0.01 | -0.047 | 0.032 | -0.038
AP2B1 isoform 2 (UniProt P63010) | 0.065 | -0.064 | -0.001 | -0.004 | 0.05 | -0.021 | -0.007 | -0.018 | -0.016 | 0.045 | 0.057 | -0.003 | 0.017 | 0.001 | 0.022 | 0.005 | 0.043 | -0.011 | 0.027 | 0.005
BLOC1S3 (UniProt Q6QNY0) | 0.024 | 0.018 | -0.04 | -0.011 | 0.005 | -0.017 | 0.058 | 0.048 | -0.062 | -0.01 | 0.049 | 0.034 | 0.015 | -0.064 | -0.05 | -0.044 | -0.047 | -0.031 | -0.035 | 0.028
AMFR (UniProt Q9UKV5) | -0.205 | -0.215 | 0.044 | 0.049 | -0.059 | 0 | -0.007 | 0.022 | 0.01 | -0.055 | -0.06 | -0.056 | -0.021 | -0.016 | 0.088 | -0.043 | 0.011 | -0.015 | 0.033 | 0.008
ATAD3B (UniProt Q5T9A4) | -0.076 | -0.167 | 0.093 | -0.045 | -0.018 | 0.112 | -0.026 | 0.005 | 0.167 | -0.339 (active) | -0.047 | -0.101 | 0.091 | -0.009 | -0.084 | 0.096 | 0.25 | 0 | 0.125 | 0.033
AUP1 (UniProt Q9Y679) | -0.132 | -0.253 | 0.032 | 0.046 | -0.002 | -0.028 | 0.089 | 0.12 | 0.014 | -0.24 (active) | 0.052 | -0.116 | -0.062 | 0.031 | -0.062 | -0.015 | -0.04 | -0.041 | 0.029 | -0.037
BAIAP2 (UniProt Q9UQB8) | -0.045 | -0.089 | 0.082 | 0.14 | -0.011 | -0.05 | -0.019 | 0.038 | -0.015 | -0.142 | 0.009 | -0.016 | -0.017 | 0.036 | -0.103 | -0.097 | 0.014 | -0.017 | 0.006 | -0.022
ACSF3 (UniProt Q4G176) | -0.014 | -0.093 | 0.039 | 0.152 | 0.034 | -0.17 | 0.008 | 0.125 | 0.016 | -0.116 | 0.079 | 0.002 | 0.026 | -0.067 | 0.099 | -0.058 | -0.051 | -0.016 | 0.146 | -0.019
ASB6 (UniProt Q9NWX5) | 0.047 | -0.321 | 0.028 | -0.094 | -0.016 | -0.076 | 0.041 | 0.067 |  | -0.083 |  | -0.029 |  |  | -0.078 | -0.033 | 0.124 |  | -0.094 | 0.031
ATXN3 isoform 1 (UniProt P54252) | -0.371 | -0.401 (active) | 0.099 |  | 0.011 | -0.016 | -0.083 | -0.039 |  | -0.015 |  |  | -0.109 | 0.138 | -0.03 | -0.119 | -0.015 |  | 0.085 | 0.018
AMD1 (UniProt P17707) | 0.061 | -0.098 | 0.099 | 0.057 | -0.073 | -0.033 | -0.101 | 0.089 |  | -0.091 |  | -0.017 |  | 0.014 | 0.02 | 0.082 | -0.08 |  | 0.023 | 0.042
ACTBL2 (UniProt Q562R1) | -0.121 | 0.153 | -0.133 | -0.1 | 0.05 | 0.162 | -0.3 | 0.07 | 0.011 | 0.065 | -0.054 | 0.179 |  |  | 0.158 | 0.432 | -0.711 | 0.035 | 0.239 | 0.15
AP4S1 (UniProt Q9Y587) | -0.117 | -0.321 | 0.059 | -0.006 | -0.056 |  | 0.027 | 0.024 | 0.078 |  | -0.08 | -0.117 | -0.099 |  | -0.05 | 0.059 | 0.039 | -0.072 | 0.073 | 0.008
APOH (UniProt P02749) | -0.397 | -0.443 | -0.167 |  | -0.171 | 0.078 | -0.141 | -0.048 | 0.48 | 0.077 | 0.097 | 0.317 | 0.371 | -0.128 | -0.032 | -0.042 | -0.13 | -0.391 | 0.041 | -0.021
BRD3 (UniProt Q15059) | 1.63 (active) | 1.46 (active) | -0.088 |  | -0.065 | 0.681 (active) | 0.073 | 0.019 | -0.143 | 0.106 | 0.093 | -0.116 | -0.076 | -0.571 (active) | 0.011 | -0.319 | -0.083 | 0.325 | 0.086 | -0.128
ALKBH4 (UniProt Q9NXW9) | -0.064 | -0.263 |  | 0.117 | -0.02 | -0.023 | 0.056 | 0.037 | -0.077 | -0.082 | -0.072 | -0.106 | -0.227 | 0.086 | 0.198 | -0.056 | 0.07 | 0.03 | 0.074 | 0.071
ABHD11 (UniProt Q8NFV4) | -0.077 | -0.127 | -0.003 | 0.272 | 0.045 | 0.086 | 0.007 | -0.016 | -0.033 | -0.126 | -0.022 |  | -0.066 | 0.096 | 0.05 | -0.114 | 0.02 | -0.102 | 0.004 | -0.095
